HCV inhibitor: blocks hepatitis C virus. Huh7.5.1 HCVcc-Cre infection, luciferase reporter, 44 h. Potency, µM (top dose mostly 41.8 µM), inactives show at the highest dose activity change, negative = inhibition, usual class: inhibitors. actives 3.4% (n = 340,000). AID 651820; also: % is scaled to controls: 0 for no effect and ±100 for the full control effect
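After 44 h co-culture of compound, cells and HCVcc-Cre (~0.5 moi), substrate is added for 15 min at room temperature and luciferase measured over 15 sec. Cells were seeded at 1,000/well and pre-cultured 4 h.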
SARS PLpro yeast: SARS-CoV PLP inhibition in yeast. Potency, µM (doses to about 32.9 µM), without a hit: at the highest dose activity, positive = growth rescue, actives largely listed as activators. S. cerevisiae expressing SARS-CoV PLpro, growth rescue. actives 0.19% (n = 330,000). AID 485353; calls by dose curve; also: 0% is about no effect; nearly all actives have a fitted effect of over 55% in size
Pf growth 48h: P. falciparum growth inhibition at 48 hours (one generation); P. falciparum luciferase growth in erythrocytes, 48 h; Potency, µM (doses to about 28.7 µM), for the others: top-dose activity change, negative = inhibition, hits mostly inhibitors; actives 5.9% (n = 310,000); AID 504832; also: % is scaled to controls: 0 for no effect and ±100 for the full control effect
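Luciferase-expressing parasites in RBCs, 2% Hct / 0.1% parasitemia final; RPMI 1640 + 0.5% Albumax; 37 C, 5% CO2, one generation; luminescence read-out, lower signal = inhibition.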
AMA1 RON2 block: disrupts binding of P. falciparum AMA1 to RON2; AlphaScreen AMA1-biotinylated RON2 peptide binding; Potency, µM (top dose mostly 58.2 µM), inactives show at the highest dose activity change, negative = inhibition, usual class: inhibitors; actives 0.2% (n = 360,000); AID 720542;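 also: 0% = vehicle wells and -100% = peptide control; nearly all actives have a fitted effect of over 45% in size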
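AMA1 (3D7) with his tag at 25 nM final met compounds first, then biotinylated RON2 peptide at 25 nM; detection used donor plus acceptor beads, 10 µg/mL apiece, read by AlphaScreen after 30 min at room temperature.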
Pf growth 96h: P. falciparum growth inhibition at 96 hours; P. falciparum luciferase reporter growth, 96 h; Potency, µM (titrated, usually from 28.7 µM), inactives show at the top dose activity change, negative = inhibition, actives largely listed as inhibitors; actives 6.9% (n = 320,000); also: % is scaled to controls: 0 for no effect and ±100 for the full control effect
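96 h incubation, 37 C, 5% CO2, of luciferase-reporter P. falciparum-infected RBCs (2% hematocrit, 0.05% parasitemia final) with test compounds; endpoint luminescence.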
NS1 inh: blocks influenza NS1 protein function | Potency, µM (titrated, usually from 46.1 µM), without a hit: at the top dose activity, positive = more growth | actives 0.4% (n = 270,000); calls by dose curve; also: actives are rising curves; nearly all actives have a fitted effect of over 50% in size
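S. cerevisiae expressing influenza A NS1, grown in glucose, washed, then diluted 1:100 into pH 6.0 -URA galactose medium with 23 nl compound. Growth recovery read as OD600; NS1-free strain serves as control.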
* hit, by the source's call; u = inconclusive; x = no result shown; [ ] = dose if it differs, or a comment. In the library only some 12% were active in any assay of this set; here they are far more common. Unless noted, calls follow the shape of the dose curve; as a rule, active = well fitted curve in the direction sought with a large enough effect; inconclusive = small, poorly fitted or top-dose-only effect, or another doubt; inactive = no such curve, though single readings can be large; an effect the other way counts as inactive or inconclusive. Potency is read from the fitted curve at half-maximal effect.

SMILES	HCV inhibitor	SARS PLpro yeast	Pf growth 48h	AMA1 RON2 block	Pf growth 96h	NS1 inh
COc1ccc(/C=C/C(=O)NC2CCCCCCC2)cc1S(=O)(=O)N1CCOCC1	-27%	-3%	u	7%	5.9µM*	-5%
CN(C)CCNc1nc2sc3c(c2c(=O)n1-c1ccccc1)CCCCC3	-56%	2%	-18%	-3%	-27%	4%
O=Nc1c(O)n(Cc2ccc(Cl)cc2Cl)c2ccccc12	2%	-40%	u	11%	8.3µM*	-81%
CC(C)(C)c1ccc(C(=O)Nc2ccc(C(=O)NCc3cccnc3)cc2)cc1	u	0%	6.6µM*	-4%	-1%	-1%
CC(=O)Nc1ccc(CN2CCN(C3CCCC3)C(CCO)C2)cc1 (stereo not drawn)	15%	1%	59%	0%	8.3µM*	-4%
O=C(CCCN1C(=O)c2ccccc2C1=O)N1CCCCC1	3%	8%	25%	2%	5.2µM*	1%
CC1=NOC(=O)/C1=C\c1ccc(-c2ccc(Cl)c(C(=O)O)c2)o1	32%	0%	3%	-2%	u	x
Cc1cc(C)nc(NC(=NCCc2c[nH]c3ccccc23)NC(=O)Nc2cccc([N+](=O)[O-])c2)n1	5%	-12%	3.3µM*	6%	58%	11%
O=C(O)C1C2C=CC(C2)C1C(=O)NCCCN1CCOCC1 (stereo not drawn)	-17%	7%	6%	3%	12µM*	-11%
FC(F)(F)C(F)(F)C(F)(F)C(F)(F)C(F)(F)F	x	x	-6%	x	u	x
Cc1ccccc1NC(=O)NC1(C(=O)N2CCC(C(N)=O)CC2)CCCCC1	-2%	0%	19%	-3%	-2%	3%
O=c1c2ccccc2nc(SCc2nnc(-c3ccccc3Br)o2)n1Cc1ccco1	13µM*	-3%	u	13%	x	u
CCCC1OC(c2ccco2)OCC1CC (stereo not drawn)	4%	x	x	12%	x	x
O=C(Nc1cc(S(=O)(=O)N2CCCCC2)ccc1N1CCOCC1)c1cc(=O)[nH]c2ccccc12	-23%	2%	u	-6%	8.3µM*	3%
CC(=O)c1ccc(NC(=O)c2cn(C)c(=O)c3ccccc23)cc1	x	x	x	9%	x	x
Cc1cccc(N2CCN(C(=O)C3CCN(c4ncnc5c4nc4n5CCCCC4)CC3)CC2C)c1 (stereo not drawn)	5.6µM*	-54%	0%	-8%	12µM*	9%
O=C(NCCCN1CCOCC1)c1ccc2c(c1)N(Cc1cccc(Cl)c1)C(=O)c1ccccc1S2=O (stereo not drawn)	u	3%	12µM*	-9%	-7%	-8%
O=C(Cc1ccccc1F)Nc1cc(S(=O)(=O)N2CCCC2)ccc1Cl	-20%	4%	u	10%	u	x
CC12Cc3ccc4ccccc4c3C=C1C[N+](C)(C)C2 (stereo not drawn)	0%	-1%	x	41%	1.7µM*	1%
COc1ccc(Cc2noc(CN3CCCC(OCc4ccccn4)C3)n2)cc1OC (stereo not drawn)	-18%	0%	u	11%	13µM*	-7%
Nn1c(COc2ccccc2F)nnc1SCC(=O)NC1CCS(=O)(=O)C1 (stereo not drawn)	0%[8.37 µM]	-4%	14%	-3%	25%	x
CCCCn1c(N)c(N(CCOC)C(=O)COC(=O)c2cc(CCC)c(C)s2)c(=O)[nH]c1=O	-14%	u	u	18%	u	x
COC(=O)Cc1ccc(NC(=O)c2ccc(Br)o2)cc1	u	-4%	99%	-4%	0%	-26%
CC(C)C(NC(=O)c1ccc(Cl)cc1Cl)C(=O)N1CCN(S(=O)(=O)c2ccccc2)CC1 (stereo not drawn)	-11%	-1%	x	0%	x	x
CC(=O)C1=C(C)NC(SCC(=O)c2ccc(Cl)cc2Cl)=C(C#N)C1c1ccco1 (stereo not drawn)	2.5µM*	-1%	u	40%	u	0%

Bioassay records: PubChem BioAssay, National Center for Advancing Translational Sciences (NCATS)
